From PubChem BioAssay
p53ts 39C kill – kills p53ts cells at the nonpermissive temperature; H1299-p53A138V viability at 39C, ATP luminescence, 24 h; Potency, µM (series often up to 46.1 µM), without a hit: at the highest dose activity change, negative = cell killing, most hits filed as cytotoxic; 130,000 compounds, 1.5% hits; AID 902; also: potency is read from the fitted curve at half-maximal effect; % is scaled to controls: 0 for no effect and ±100 for the full control effect; nearly all actives have a fitted effect of over 55% in size
Tau filament bind – binders of human tau filaments; Potency, µM (series often up to 57.1 µM), inactives show at the top dose activity change, negative = inhibition; P10636; AID 596; 71,000 compounds, 2% hits; recombinant tau filaments, thioflavin S fluorescence, 15 h; filaments grown with octadecylsulfate alongside compound;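 also: potency is read from the fitted curve at half-maximal effect; % is scaled to controls: 0 for no effect and ±100 for the full control effect; actives lower thioflavin S fluorescence by blocking filaments or displacing dye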
Target sequence (P10636 whole entry, looked up): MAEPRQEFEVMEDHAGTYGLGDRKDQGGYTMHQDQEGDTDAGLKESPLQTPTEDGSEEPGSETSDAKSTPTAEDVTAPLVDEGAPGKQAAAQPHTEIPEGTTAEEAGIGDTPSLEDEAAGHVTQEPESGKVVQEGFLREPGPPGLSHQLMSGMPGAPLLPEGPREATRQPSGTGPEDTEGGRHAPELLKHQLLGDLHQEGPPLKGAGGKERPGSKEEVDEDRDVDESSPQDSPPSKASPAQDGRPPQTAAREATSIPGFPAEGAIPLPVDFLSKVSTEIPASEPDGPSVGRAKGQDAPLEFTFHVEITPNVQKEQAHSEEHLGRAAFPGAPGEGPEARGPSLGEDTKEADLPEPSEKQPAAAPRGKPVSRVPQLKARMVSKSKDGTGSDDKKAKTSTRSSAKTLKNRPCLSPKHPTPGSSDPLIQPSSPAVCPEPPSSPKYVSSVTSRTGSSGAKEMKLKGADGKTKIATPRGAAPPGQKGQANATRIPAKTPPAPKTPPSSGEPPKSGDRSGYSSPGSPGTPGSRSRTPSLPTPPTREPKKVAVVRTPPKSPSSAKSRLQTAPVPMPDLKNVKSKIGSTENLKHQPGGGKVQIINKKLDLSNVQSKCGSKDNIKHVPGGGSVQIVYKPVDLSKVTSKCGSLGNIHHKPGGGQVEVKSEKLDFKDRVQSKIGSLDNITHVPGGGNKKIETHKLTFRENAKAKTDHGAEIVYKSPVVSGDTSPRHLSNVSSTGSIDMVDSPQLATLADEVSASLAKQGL
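His-tagged recombinant human tau (exons 2, 3, 10; 1 uM final) fibrillized with 30 uM sodium octadecylsulfate, 15 h at 37 C, in pH 7.4 HEPES buffer with 10 uM thioflavine S and 5 mM DTT. Reduced ThS fluorescence (450/510 nm) marks activity.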
p53ts 32C kill – cytotoxicity in p53ts cells at permissive temperature | AID 924 | H1299-p53A138V at 32C, ATP luminescence viability, 24 h | Potency, µM (series often up to 46.1 µM), for inactives: at the top dose activity change, negative = cytotoxicity, hits mostly cytotoxic | 130,000 compounds, 0.93% hits;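 also: potency is read from the fitted curve at half-maximal effect; 0% = DMSO and -100% = full killing by reference compound; nearly all actives have a fitted effect of over 55% in size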
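ATP-content luminescence (ATPlite) read-out after 24 h compound exposure at 32C in H1299-p53A138V cells (600/well). Tested up to 46 uM. Normalized to DMSO (0%) and 100 uM tamoxifen (100% killing); Hill-fit AC50.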
DNA Pol III inh – blocks replication by bacterial DNA polymerase III holoenzyme; reconstituted DNA polymerase III holoenzyme replication, biochemical; Potency, µM (highest dose often 57.1 µM), for inactives: at the highest dose activity change, negative = inhibition; 71,000 compounds, 0.25% hits; AID 603; also: potency is read from the fitted curve at half-maximal effect; % is scaled to controls: 0 for no effect and ±100 for the full control effect
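Reconstituted *E. coli* holoenzyme (0.35 nM Pol III, 1 nM beta, 154 nM SSB, 2 nM primase) was preincubated with compound for 15 min at RT. Synthesis on 1.4 nM ssM13Gori ran 35 min, then was stopped with PicoGreen/EDTA and read as dsDNA fluorescence.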
TsaE inh – inhibitors of E. coli YjeE (TsaE); purified YjeE enzyme, qHTS inhibition assay; Potency, µM; P0AF67; AID 605; 71,000 compounds, 0.05% hits
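Purified YjeE (10 uM) with BODIPY Texas Red-labeled ADP probe (2 uM); compounds pin-transferred, 15 min at room temperature. Binding inhibition read as decreased fluorescence polarization; ADP titration as control.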
ERK AVP block – vasopressin-driven ERK pathway inhibition; Potency, µM (titrated, usually from 57.5 µM), for inactives: at the highest dose activity, negative = inhibition, hits mostly inhibitors; 72,000 compounds, 0.99% hits; HEK293-V1b, vasopressin-stimulated pERK AlphaScreen; also: potency is read from the fitted curve at half-maximal effect; % is scaled to controls: 0 for no effect and ±100 for the full control effect; nearly all actives have a fitted effect of over 55% in size
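V1b-HEK293 cells; cpd 30 min 37C; 25 nM vasopressin 5 min; lyse 10 min; AlphaScreen beads 5 hr RT. Normalized to DMSO basal and 25 nM vasopressin; AC50 by Hill fit.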
An asterisk follows results filed as active; i = inactive; ? = inconclusive; . = no result shown; ! = not confirmed by another sample; [ ] = remark or other dose. Hits are enriched below; roughly 3.2% of the tested compounds scored in any of these assays. Calls follow the shape of the dose curve; as a rule, active = well fitted curve in the direction sought with a large enough effect; inconclusive = small, poorly fitted or top-dose-only effect, or another doubt; inactive = no such curve, though single readings can be large; an effect the other way counts as inactive or inconclusive.

SMILES | p53ts 39C kill | Tau filament bind | p53ts 32C kill | DNA Pol III inh | TsaE inh | ERK AVP block
O=C(O)c1cc[c]([Hg][S]c2ncnc3nc[nH]c23)cc1 | ? | -10%[11.4 µM] | -12%[9.22 µM] | -4%[11.4 µM] | i | 4%[11.5 µM]
Cn1ncnc2c(=O)n(C)c(=O)nc1-2 | 5µM* | 12% | 0.79µM* | 0% | i | 19%
Cc1ccc(Cl)cc1N1CCN(C(=O)C2CCN(Cc3nc(-c4ccc(Cl)cc4)oc3C)CC2)CC1 | 13µM* | . | 4% | . | . | .
O=C1C(Cl)=C(Cl)C(=O)C(Cl)=C1Cl | ? | 3% | 5µM* | -11% | ? | ?
CSC([N-]/N=C/c1cccc(C)n1)=[S]=[Cu].CS[C@H]([S-])[N-]/N=C/c1cccc(C)n1 | ? | ? | 2µM* | -4%[11.4 µM] | i | ?
c1ccc2c(c1)[nH]c1cnccc12 | 22% | . | 7% | . | . | 17%
O=c1cccc2n1C[C@H]1C[C@@H]2CN(CCO)C1 | . | 13% | . | 0% | i | .
COc1cccc(-c2cc(C(=O)Nc3cnn(Cc4ccc(Cl)cc4Cl)c3)no2)c1 | 10µM* | . | ? | . | . | .
C[N+]1(C)CCc2cc3c(cc2[C@@H]1[C@@H]1OC(=O)c2c1ccc1c2OCO1)OCO3 | 18% | -4% | -10% | -3% | i | -1%
C=C[C@@H]1CN2CC[C@@H]1C[C@H]2[C@H](O)c1ccnc2ccccc12 | . | ? | . | -5% | i | .
C#CCN1C(C)=C(C(=O)CCO)[C@@H](c2cccc(-n3oo3)c2)C(C(=O)OC)=C1C | 6% | 40µM* | 6% | -4% | i | ?
C=CCn1c(O)c(C(C)=NCc2cc(OC)cc(OC)c2)c(=O)[nH]c1=O | ? | 2% | 10µM* | -4% | i | ?
COC(=O)C[C@]1(C(=O)OC)CN(C#N)N(c2ccc(Cl)cc2)C12c1ccccc1-c1ccccc12 | ? | . | 6.3µM* | . | . | .
C/C=C(\C)C(=O)O[C@@H]1C(C)=C2[C@H]([C@@H]1OC(=O)CCCCCCC)[C@@](C)(OC(C)=O)C[C@@H](OC(=O)CCC)[C@@]1(O)[C@H]2OC(=O)[C@]1(C)O | 13µM* | -18% | 25µM* | 1% | i | 20%
CCCCOc1ccc(CN2C(=O)C(=O)c3cc(C)ccc32)cc1OC | 10µM* | . | 12% | . | . | .
CN(C)C(=O)Nc1cccc(OC(=O)N(C)C)c1 | 7% | 10% | -6% | 3% | i | 1%
CO[C@@H]1CC=C2CCN3CCC4=C(CC(=O)OC4)[C@]23C1 | 22% | -5% | 11% | 7% | i | 0%
CC(=O)OC1C[C@@]2(C)C(c3ccoc3)C[C@H]3O[C@@]32[C@@]2(C)C(=O)C(O)=C3C(C)(C)C(=O)C=C[C@]3(C)C12 (stereo partly drawn) | ? | . | 1.6µM* | . | . | -6%
Cc1oc(-c2ccc(Cl)cc2)nc1CS(=O)CC(=O)N1CCC2(CC1)OCCO2 (stereo not drawn) | -9% | -4% | 2% | -6% | i | 7%
CNc1ccc2oc(C[C@@H]3O[C@@]4(CC[C@H]3C)O[C@@H]([C@@H](C)C(=O)c3ccc[nH]3)[C@@H](C)C[C@H]4C)nc2c1C(=O)O | . | -16% | . | -5% | i | .
C[C@@H](Cc1ccccc1)NCCC(c1ccccc1)c1ccccc1 | 13µM* | ? | 0%[20.6 µM] | -3%[25.6 µM] | i | -4%[25.7 µM]
Cc1ccc2oc(-c3ccc(Cl)cc3)c(O)c(=O)c2c1 | ? | . | -18% | . | . | .
CC1CCCCN1CC(=O)c1ccc2cc[nH]c2c1 (stereo not drawn) | -17% | 25µM* | -16% | -1% | i | .
COc1ccccc1NC(=O)c1oc2ccccc2c1NC(=O)c1ccccc1C(F)(F)F | 16µM* | . | ? | . | . | .
